Sampled rows, rich in hits. Any-hit rate of the full collection: about 5.8%.
uPA generation: blocks generation of uPA at the cell surface; cell surface uPA generation assay, qHTS; Potency, µM (doses to about 38.3 µM), for the others: at the top dose activity change, negative = inhibition, hits mostly inhibitors; 330,000 tested, 0.31% active; AID 540303; active = well fitted inhibition curve with a large enough effect; inconclusive = small, poorly fitted or top-dose-only effect; inactive = no such curve, though single readings can be large or run the other way; tested in mouse RAW 264.7 cells; note: potency is the fitted concentration of half-maximal effect; % is set by controls: 0 for no effect and ±100 for the full control effect; nearly all actives have a fitted effect of over 55% in size
Gal4-VP16 FLuc: inhibits Gal4-VP16 luciferase reporter, ROR gamma counter-screen. Drosophila S2 Gal4-VP16 UAS-luciferase, luminescence, 20 h. Potency, µM (highest dose often 53.6 µM), for inactives: top-dose activity, negative = inhibition, actives largely listed as inhibitors. 310,000 tested, 3.5% active. AID 2546;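 note: Gal4-VP16 expression switched on by copper sulfate through the metallothionein promoter; potency is the fitted concentration of half-maximal effect; % is set by controls: 0 for no effect and ±100 for the full control effect; nearly all actives have a fitted effect of over 50% in size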
TRPV1 PAM: human TRPV1 potentiation. potentiation, % at 8.33 µM. TRPV1-expressing cells, Fluo-8 calcium influx, capsaicin EC20 potentiation. Q8NER1. 320,000 tested, 0.02% active; in the data active = potentiation above about 80%; inconclusive = between about 30% and that limit; note: 0% is about no effect
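TRPV1-expressing cells were cultured overnight at 35.5C and loaded with Fluo-8 calcium dye for 40 to 90 min at room temperature. After a 10 s baseline, compound was added and calcium influx was read kinetically for 3 min (ex 480/em 520 nm).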
RORg inh: inhibitors of mouse ROR gamma transcriptional activity | P51450 | Drosophila S2 Gal4-RORgamma UAS-luciferase reporter, 20 h | Potency, µM (series often up to 53.6 µM), without a hit: at the top dose activity change, negative = inhibition, usual class: inhibitors | 310,000 tested, 5.4% active | AID 2551; note: potency is the fitted concentration of half-maximal effect; % is set by controls: 0 for no effect and ±100 for the full control effect; nearly all actives have a fitted effect of over 60% in size
Target sequence (P51450 whole entry, looked up, the tested form may be a part): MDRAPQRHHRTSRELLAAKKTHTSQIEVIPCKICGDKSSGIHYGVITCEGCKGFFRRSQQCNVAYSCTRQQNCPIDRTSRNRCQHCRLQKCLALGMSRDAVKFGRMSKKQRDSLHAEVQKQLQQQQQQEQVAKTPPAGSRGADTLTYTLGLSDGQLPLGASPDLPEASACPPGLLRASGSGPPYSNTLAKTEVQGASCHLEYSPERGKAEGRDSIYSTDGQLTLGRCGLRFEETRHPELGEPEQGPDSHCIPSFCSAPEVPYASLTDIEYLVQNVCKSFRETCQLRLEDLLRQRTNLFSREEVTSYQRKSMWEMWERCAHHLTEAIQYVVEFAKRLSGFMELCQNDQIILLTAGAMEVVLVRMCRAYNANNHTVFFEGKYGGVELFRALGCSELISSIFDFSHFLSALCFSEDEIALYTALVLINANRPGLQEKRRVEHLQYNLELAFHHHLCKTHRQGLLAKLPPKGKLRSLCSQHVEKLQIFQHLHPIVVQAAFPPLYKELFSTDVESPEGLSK
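A Gal4/UAS one-hybrid system in insect cells: metallothionein-promoter Gal4–ROR gamma fusion plus Photinus luciferase reporter. Copper sulfate 700 uM final, 20 hr ambient incubation, luminescent detection after 10 min with reagent.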
TRPV1 agonist: activates the human vanilloid receptor TRPV1 | TRPV1-expressing cells, Fluo-8 calcium influx, agonist mode | 320,000 tested, 0.19% active | Q8NER1 | activation, % at 8.33 µM; in the data active = activation above about 80%; inconclusive = between about 30% and that limit; note: 0% is about no effect
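TRPV1-expressing cells were cultured overnight at 35.5C and loaded with Fluo-8 calcium dye for 40 to 90 min at room temperature. After a 10 s baseline, compound was added and calcium influx was read kinetically for 3 min (ex 480/em 520 nm).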
* marks the source's active call; other numbers are inactive results; u = inconclusive; x = no result shown; [ ] = another dose, or the depositor's remark. Unless noted, calls come from the whole dose curve; as a rule, active = well fitted curve in the direction sought with a large enough effect; inconclusive = small, poorly fitted or top-dose-only effect, or another doubt; inactive = no such curve, though single readings can be large; an effect the other way counts as inactive or inconclusive.

SMILES | uPA generation | Gal4-VP16 FLuc | TRPV1 PAM | RORg inh | TRPV1 agonist
COc1ccc(C(N)=S)cc1 | 0% | u | -3 | 13µM* | -4
CCCCCC1(C)NC(=S)N(c2ccccc2)N1 (stereo unspecified) | 0% | u | -5 | u | 6
CCOC(=O)c1c(C)oc2c1c(C=NCCO)c(O)c1ccccc12 | -11% | u | -9 | 11µM* | 26
O=c1c(-c2ccc(Cl)cc2)nc2cncnc2n1Cc1ccccc1Cl | x | -6% | x | -8% | x
CCOC(=O)C1=C(C)NC(=S)NC1c1ccc(OC(=O)c2ccco2)cc1 (stereo unspecified) | 2% | -9% | -4 | -11% | 1
Cc1nn(C)c(NC(=O)c2ccccc2Cl)c1Br | -4% | 4% | -1 | 1% | 1
Cc1cc(C)n2nc(SCC(=O)c3cc(C)n(-c4cc(C)on4)c3C)nc2n1 | -9% | 4µM* | 10 | -5% | -2
CC1O[C@@H](O[C@@H]2C(O)C[C@H](O[C@@H]3C(O)C[C@@H](OC4CC[C@@]5(C)C6CC(O)[C@@]7(C)C(C8=CC(=O)OC8)CC[C@@]7(O)C6CC[C@@H]5C4)OC3C)OC2C)CC(O)[C@H]1O (stereo partly specified) | x | -7% | x | 8.9µM* | x
COC(=O)c1ccc(NC(=S)NCCc2ccc(OC)cc2)cc1 | -8% | u | 6 | 7.9µM* | u
COc1ccccc1N1CCN(S(=O)(=O)c2cc(C(F)(F)F)cc(C(F)(F)F)c2)CC1 | 11% | 6% | 26 | 0% | 0
O=C(Nc1cccc(Cl)c1N1CCOCC1)c1ccc(Br)o1 | -21% | -4% | -9 | -16% | 4
COC(=O)c1cn[nH]c1NC(=S)Nc1ccccc1C | x | u | 2 | 5.6µM* | -1
COc1ccc(Cl)cc1NC(=S)NNC(=O)c1cccs1 | -6% | -28% | 8 | u | 0
COc1ccc(N(C(=O)c2snc(C(N)=O)c2N)C(C(=O)NCC2CCCO2)c2ccc(C)o2)cc1OC (stereo unspecified) | 1% | 8% | 9 | 13% | -2
COc1cccc(CN2CCCC(CNC(=O)c3ccc(F)cc3)C2)c1OC (stereo unspecified) | -1% | 2% | -6 | 1% | -1
Cc1ccccc1NC(=O)c1cccc(Cn2cc(Br)c([N+](=O)[O-])n2)c1 | 4% | -14% | -17 | u | 26
S=C1NCN(Cc2ccco2)CN1c1cccc2ccccc12 | -25% | u | 2 | 5µM* | 2
Cc1c2cnn(CC(=O)NCCN3CCOCC3)c(=O)c2c(C)n1Cc1ccc(F)cc1 | -3% | 1% | 11 | -8% | -5
CC(C)(C)c1csc(NNC(=O)c2ccc(Br)cc2)n1 | 4% | 2.8µM* | -20 | 1.3µM* | 80*
COc1ccc(-c2nnc(-c3cc4ccccc4oc3=O)o2)cc1 | 7% | 0% | 11 | u | -3
O=C(Nc1cccc(O)c1)c1noc2c1CCCCC2 | u | 3.5µM* | -11 | 11µM* | u
COc1ccc(NC(=S)NC(=O)/C=C/c2ccco2)c(OC)c1 | 4% | 13µM* | -19 | 13µM* | 12
COc1cc(NS(=O)(=O)c2cccc([N+](=O)[O-])c2)c2ncccc2c1 | x | 2µM* | x | 1.1µM* | x
CC(/C=C/C=C/c1ccccc1)=N/NC(=O)c1ccc2c(c1)OCCO2 | 1% | 8% | x | -19% | x
COc1cccc(/C=C2\SC(N3CCC(C)CC3)=NC2=O)c1OC | -18% | 7% | -16 | 20% | 93*
SMILES | uPA generation | Gal4-VP16 FLuc | TRPV1 PAM | RORg inh | TRPV1 agonist
Cc1ccc(N=Nc2c(C)[nH]n(-c3ccccc3)c2=O)c(C)c1 | 2% | 18µM* | 5 | u | -9
COc1ccccc1CP(=O)(c1ccccc1)c1ccccc1 | 4% | 15% | -5 | u | 5
O=C(CN1C(=O)c2cccnc2Oc2ccc(Cl)cc21)N1CCCC1 | 2% | 4% | -1 | 1% | -2
COC(=O)c1sc(=S)sc1C(=O)OC | -24% | u | -2 | 14µM* | 0
S=c1[nH]nc(-c2ccc(Cl)cc2)n1Cc1ccccc1 | 11% | 2.8µM* | 12 | 1.8µM* | 0
COc1ccc(S(=O)(=O)Nc2ccccn2)cc1 | 4% | -1% | 10 | 18% | 3
COCCOC(=O)c1[nH]c2c(c1C)C(=O)CC(c1cccs1)C2 (stereo unspecified) | 1µM* | -2% | -5 | 40% | 17

High-throughput results deposited in PubChem BioAssay by National Center for Advancing Translational Sciences (NCATS).
